These results are taken from ChEMBL document CHEMBL4513216, “Probing the Open Global Health Chemical Diversity Library for Multistage-Active Starting Points for Next-Generation Antimalarials” (ACS Infect Dis, 2020).

The whole screen tested about 69,000 compounds, of which about 8,600 (12%) showed an effect of 50% or more. What follows is part of a selection rich in strong results, with near analogues and random picks from the rest.

This experiment concerns Plasmodium berghei. Kind of experiment: Screen against P. berghei liver stage (PbLuc), transformed with Luciferase, at 10uM. In kind it is functional, HepG2. The conditions noted are these: tested at 10 uM.
`Cc1ccc(CNC(=O)c2cc(Cn3ccnc3C(C)C)[nH]n2)o1`: the INHIBITION is given as 63%.
The result for `CCOc1ccc(-n2nnc(C(=O)O)c2-c2ccncc2)cc1` reads 15%; that for `Cc1cccc(C(=O)NCc2ccccc2)n1`, 21%; that for `COc1cccc(SCC(=O)N2CCCC(N3CCCC3=O)C2)c1` (stereo not drawn), 15.5%.
For the compound `Cc1nc(CN2CCO[C@@H]3CC(COc4ccccn4)C[C@H]32)cs1` (stereo partly drawn), the INHIBITION is listed as 31.5%.
The result for `COc1ccc(CN2CCc3sccc3C2C)cc1CN1CCOCC1` (stereo not drawn) reads 52.7%; that for `CN1CCOC(CNCC(=O)NCCCc2ccccc2)C1` (stereo not drawn), -17.8%.
The value for `CC(=O)N[C@@H]1CN(S(=O)(=O)Cc2ccccc2)C[C@H]1C(C)C` was 41.6%; that for `CCn1cc(C(=O)N2CCOC(c3nc(-c4cccs4)no3)C2)cn1` (stereo not drawn) was 73.8%; that for `O=C(CN1CCOC(c2ccc(Cl)s2)C1)NCc1ccco1` (stereo not drawn) was 52.8%.
The value for `CC(c1nc(C2CC2)no1)N1CCN(Cc2ccccc2)CC1` (stereo not drawn) was 27.4%.
For the compound `Cc1nc(CN2C(=O)C[C@@H]3[C@@H]2CCN3S(=O)(=O)C2CC2)cs1`, the INHIBITION is -64.1%.
As to `c1cnnc(N2CCCC2CNc2ncnc3ccsc23)c1` (stereo not drawn), the INHIBITION is 52.3%.
`CC(C)CCNC(=O)c1ccc(-n2cnc3ccccc3c2=O)cc1`: the INHIBITION is reported as 26.8%.
As to `c1cnn(Cc2nnc3n2CCCN(Cc2ccsc2)C3)c1`, the INHIBITION was found to be 32.4%.
The result for `Cc1ccc(CN2CC3(CCN(S(=O)(=O)c4ccccc4)C3)C2)o1` reads 12.4%; that for `CC(C)(C(=O)O)S(=O)(=O)c1ccc(Br)cc1`, 4.82%; that for `CN1CCN(C(=O)c2n[nH]c3c2CN(Cc2nccs2)CC3)CC1`, -105%.
The value for `Cc1ncc(CN2CCCC(c3cc(C(F)(F)F)[nH]n3)C2)s1` (stereo not drawn) was -17.6%.
The value for `Cn1ccc(C(=O)N2CCN(CC(O)C(C)(C)C)CC2)cc1=O` (stereo not drawn) was 25.6%; that for `Cc1cccc(CN2CCC3(CCCN(C(=O)N4CCCC4)C3)C2=O)n1` (stereo not drawn) was -29.3%.
As to `O=S(=O)(C1CC1)N1CCO[C@H]2[C@H](OCC3CC3)CC[C@@H]21`, the INHIBITION is given as -2.35%.
The value for `CCc1nccn1C1CCCN(C(=O)c2ccc(-n3ccnc3)cc2)C1` (stereo not drawn) was 33.3%.
The value for `CCOC(=O)C1CCN(c2cc(C(=O)N3CCOCC3)nc(C)n2)CC1` was 62.9%.
As for `Cn1ccnc1C1CCCN(C(=O)c2cc(F)cc(F)c2)C1` (stereo not drawn), the INHIBITION is recorded as 48.2%.
Consider `Cc1ccc(N2CCCC(NCCCS(C)(=O)=O)C2)nn1` (stereo not drawn), for which the INHIBITION turned out to be 14.9%.
Consider `COCC(=O)N1CCN(C(=O)c2scnc2C)CC1`, for which the INHIBITION was 21.3%.
As to `CCc1noc(-c2cccc(OCC(=O)NC(C)C)c2)n1`, the INHIBITION was determined as 48.7%.
On to `O=C(CC1CC1)N1CCC2(CCCN(c3ncccn3)C2)CC1`, for which the INHIBITION is listed as 52%.
The value for `Cc1nc(CC(=O)N2CCn3c(nnc3C(C)C)C2)cs1` was 18.15%.
The value for `CC(C)(C)OC(=O)NC1CCCN(Cc2cccs2)C1` (stereo not drawn) was 16.5%; that for `Fc1ccc2c(c1)C1(CCNCC1)CC2NC1CC1` (stereo not drawn) was 95.5%.
The value for `Cn1cnc2c1CCN(CCCS(=O)(=O)c1ccccc1)C2` was -1.14%; that for `Cc1ccoc1C1=NNC(=CN2CCOC(Cn3cccn3)C2)O1` (stereo not drawn) was -50.5%.
For `CN(C)CC(=O)N1CCc2sc(C(=O)N3CCOCC3)cc21`, the INHIBITION is 43%.
The result for `COc1cc(OC)cc(C2SCC(=O)Nc3ccsc32)c1` (stereo not drawn) reads 3.68%; that for `COc1ccc(CN2CCC3(CC2)CCN(CC2CC2)C3=O)cc1`, 52.4%; that for `CCOC(=O)N1CCN(C(=O)c2snnc2-c2ccc(OC)cc2)CC1`, 4.66%.
The value for `Cc1ccc(CN2CC[C@H]3OCC[C@@]3(COCC(=O)N(C)C)C2)s1` was 54.8%; that for `Fc1cnc(N2CC3(CCN(Cc4ccsc4)C3)C2)nc1` was 52%.
The result for `Cn1cc(NC(=O)Cc2cccs2)c(=O)n(C)c1=O` reads -7.16%.
As to `O=C(CCCNCc1ccccc1)N1CCCn2cncc2C1`, the INHIBITION worked out at 30.9%.
On to `CC(C)C(=O)Nc1cc(C(C)(C)C)nn1-c1ccccn1`, for which the INHIBITION was found to be -6.94%.
Regarding `Cc1c(CS(C)(=O)=O)cccc1NCC1CCCCC1`, the INHIBITION was determined as -0.514%.
The result for `CC(c1cccc(S(N)(=O)=O)c1)N(C)CCCOc1ccccc1` (stereo not drawn) reads 23.4%; that for `Cc1ccc(CN2CCOCC3(C2)CN(c2ccc(C)s2)C(=O)CO3)o1` (stereo not drawn), 64.2%; that for `Fc1cccc(-c2c[nH]c(C3CCCN3)n2)c1` (stereo not drawn), -4.62%.
The result for `Cc1csc(C2CCCN(C(=O)c3c(C)nn4cccnc34)C2)n1` (stereo not drawn) reads -2.53%; that for `CC1c2ccc(F)cc2CCN1C(=O)c1[nH]c(=O)[nH]c(=O)c1N` (stereo not drawn), 23.6%.
In the case of `COCCN1CCC(c2cncc(-c3ccccc3C)n2)CC1`, the INHIBITION worked out at 46%.
`CCOCc1nn(CC2CC2)c2c1CN(Cc1ccco1)CC2`: the INHIBITION is 12.4%.
The result for `COc1ccccc1CN(Cc1cccc(C)c1)C(=O)[C@@H](N)CC(=O)O` reads 11.8%; that for `C[C@H]1C[C@H]2CN(C(=O)c3ccncn3)CC[C@@H]2O1`, 35.8%; that for `Cc1nnc(N2C[C@H](OCCCn3cccn3)[C@H]3OCCC[C@H]32)s1`, 43.9%.
As for `CNC(=O)C1(N2CCC[C@H]2C(=O)NC2CCOCC2)CCOCC1`, the INHIBITION was determined as 15.4%.
The value for `CS(=O)(=O)N1C[C@H]2CN(CC3CC3)C(=O)[C@H]2C1` was 85.2%; that for `CCOC(=O)N1CCN(c2nc(NC3CC3)c3ccccc3n2)CC1` was 52.3%; that for `Cc1oc(-c2ccsc2)nc1CC(=O)NCC(=O)Nc1cn[nH]c1` was 33%.
